# Experimental data: PubChem BioAssay AID1476 (National Center for Advancing Translational Sciences (NCATS), 2009)
# Out of some 200,000 compounds screened, about 4,500 (2.2%) were called active. Not shown: some 12% with an inconclusive outcome. What follows is part of a selection rich in actives, with near analogues and random picks from the rest. Values without a mark were called inactive. Calls follow the shape of the dose curve; as a rule, active = well fitted inhibition curve with a large enough effect; inconclusive = small, poorly fitted or top-dose-only effect, or effect the other way; inactive = flat fitted curve, though single readings scatter.
# Molecular target: Cruzipain (Trypanosoma cruzi) (UniProt P25779)
# Sequence (P25779 123-467 limits assumed): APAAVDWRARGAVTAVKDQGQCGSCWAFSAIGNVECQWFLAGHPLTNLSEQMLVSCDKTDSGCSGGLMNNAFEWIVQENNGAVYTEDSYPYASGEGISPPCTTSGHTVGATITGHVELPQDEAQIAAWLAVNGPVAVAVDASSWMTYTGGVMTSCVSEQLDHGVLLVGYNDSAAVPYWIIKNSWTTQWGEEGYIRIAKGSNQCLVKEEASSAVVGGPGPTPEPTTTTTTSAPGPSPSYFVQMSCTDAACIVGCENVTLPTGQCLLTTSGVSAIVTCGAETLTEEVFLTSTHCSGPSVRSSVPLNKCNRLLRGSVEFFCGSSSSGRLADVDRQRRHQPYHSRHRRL
# Test: qHTS Assay for Promiscuous and Specific Inhibitors of Cruzain (without detergent); also: nearly all actives have a fitted effect of over 40% in size;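 as to max response, negative = inhibition: plate controls were enzyme without inhibitor for no effect and buffer without enzyme for full effect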
# Conditions: purified cruzain, Z-FR-AMC fluorescence, no detergent
# Outline: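 Purified cruzain at 1.5 nM, pre-incubated 15 min with compound at room temperature in 100 mM sodium acetate pH 5.5, 5 mM DTT, 0.00005% Triton X-100. Reaction started with 2 uM Z-FR-AMC; AMC fluorescence increase over 60 s gives rate.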
# Potency is read from the fitted curve at half-maximal effect.
Compound,"max response, negative = inhibition",Potency
Cc1ccc(C(=O)N2c3ncnn3C3(CCCCC3)[C@@H]3CCCC[C@@H]32)cc1,9.53%,–
O=C(CSc1nc2ccccc2o1)N1CCN(c2ccc(Cl)cc2)CC1,–,10 µM (active)
COc1ccc(C2=NC(c3ccncc3)=Nc3ccc(Br)cc3N2)cc1,11.4%,–
CSc1ccc(C2C(C(=O)Nc3ccccc3)=C(C)Nc3nc4ccccc4n32)cc1 (configuration not stated),-7.45%,–
CC1=C(C(=O)N2CCN(c3cccc(C(F)(F)F)c3)CC2)C2(CCCCC2)OC1=O,-13.5%,–
O=c1c(O)c(Br)ccc2c(Br)c(O)c(O)c(O)c12,-27.1%,–
O=C(NCCS(=O)(=O)N1CCN(c2ccc(F)cc2)CC1)c1ccccc1Br,-13%,–
N#C/C(=C(/O)Cc1cccc2ccccc12)c1nc2ccccc2s1,–,12.6 µM (active)
CCCc1nc(NCc2ccc3c(c2)OCO3)c2nnn(Cc3ccccc3Cl)c2n1,–,7.94 µM (active)
COc1ccc(-c2c(C)cc3oc(=O)cc(-c4ccccc4)c3c2C)cc1F,–,39.8 µM (active)
CCc1ccccc1OCCSc1nc(-c2cccs2)nc2cc(=O)[nH]n12,–,3.16 µM (active)
COc1ccc(N(C)C(=O)CCS(=O)(=O)c2cccc3nsnc23)cc1,-4.91%,–
COc1ccc(N2C(=O)NC(NS(=O)(=O)c3ccc(Cl)cc3)(C(F)(F)F)C2=O)cc1 (configuration not stated),-4.66%,–
CC(C)C[C@H](NC(=O)[C@@H]1O[C@H]1C(=O)O)C(=O)NCCCCN=C(N)N,–,0.0316 µM (active)
CCOC(=O)c1c(NC(=O)COc2cc(C)ccc2C(C)C)sc(C)c1C,8.07%,–
Cc1ccc2nc(/C(C#N)=C/c3ccccc3F)[nH]c2c1,-17.7%,–
O=c1cc(CN2CCN(c3cccc(Cl)c3)CC2)c2cc3c(cc2o1)CCCC3,–,12.6 µM (active)
CC1(C)CC(=O)c2c(n(S(=O)(=O)c3ccccc3)c3ccc(NS(=O)(=O)c4ccccc4)cc23)C1,–,31.6 µM (active)
COc1ccccc1-c1noc(CSc2nnc(-c3ccccc3)n2-c2ccc(C)c(C)c2)n1,-9.67%,–

Compound,"max response, negative = inhibition",Potency
O=c1nc2s/c(=C\c3ccco3)c(=O)n2nc1Cc1ccccc1,–,25.1 µM (active)
Cc1ccc(NC2(C#N)C(=O)Nc3ccccc32)cc1 (configuration not stated),-4.74%,–
Cc1ccc2nc(CNC(=O)c3ccccc3)[nH]c2c1,6.98%,–
CNc1nc(-c2ccccc2OC)nc2ccccc12,-18.4%,–
Clc1ccccc1CSc1nncn2c1cc1occc12,-9.48%,–
Cc1cccc(CNC(=O)c2cnc3sc(N4CCCCC4)nn3c2=O)c1,13.2%,–
CCOC(=O)c1c(NC(=O)c2cc(-c3ccc(Cl)cc3)on2)sc2c1CCCC2,3.1%,–
CC1CCCN(c2csc3ccc(F)cc3c2=O)C1 (configuration not stated),1.1%,–
O=C(Nc1cccc2ncccc12)c1ccc(-c2ccc(Cl)cc2Cl)o1,-11.1%,–
CCCCN(C)CCC(=O)Nc1ccc(Cl)cc1,-0.803%,–
O=C1c2cccc(OCC(=O)N3N=C(c4cccs4)CC3c3ccc(F)cc3)c2CCN1Cc1ccccc1 (configuration not stated),–,12.6 µM (active)
O=C(CC1C(=O)N(c2ccccc2)C(=O)N1CCc1cccs1)Nc1ccc(F)cc1 (configuration not stated),2.56%,–
COC(=O)c1c(NC(=O)CCCOc2ccccc2)sc2c1CCC(C)C2 (configuration not stated),0.0824%,–
CCc1nn(CC(=O)N2CCN(c3cc(C)ccc3C)CC2)c(=O)c2cc3occc3n12,6.7%,–
Cc1ccc(CNC(=O)c2c(O)nc3c(C)cccn3c2=O)cc1,-9.77%,–
Cc1ccc(CNC(=O)CCc2c(C)nc3nc(CNC(=O)OC(C)(C)C)nn3c2C)cc1,11.1%,–
Cc1ccc(-n2ncc3c(N4CCC(C(N)=O)CC4)ncnc32)cc1,17.2%,–
Cc1nn(C)c2c1c(C(F)(F)F)cc(=O)n2C(C)C(=O)NCc1ccc(Cl)cc1 (configuration not stated),-3.11%,–
CCc1ccccc1NC(=O)CSc1nnc(-c2ccccc2)c(-c2ccccc2)n1,-0.884%,–

Compound,"max response, negative = inhibition",Potency
COc1c(C)cccc1C(=O)Nc1cc(Cl)ccc1N1CCOCC1,-1.36%,–
CC(C)c1ccc(Nc2nnc(SCC(=O)c3nnc(-c4ccccc4)o3)s2)cc1,–,12.6 µM (active)
CCCCNC(=S)N/N=C1\CCCCc2ccccc21,-19.4%,–
CCOC(=O)C1CCCN(C(=O)c2ccc(-n3ccc4ccccc43)s2)C1 (configuration not stated),13.4%,–
Cc1nc2nc(SCC(=O)NCc3ccco3)nn2c(C)c1Cc1ccccc1,-3.94%,–
COc1cc(OC)c(N(C)C(=O)c2cc3c(=O)oc4ccccc4c3s2)cc1Cl,6.95%,–
O=C1OC(c2ccc(Cl)cc2)=N/C1=C\c1cccnc1,-2.62%,–
Cc1ccc(-n2c(SCC(=O)c3ccccc3)nc3c([nH]c4ccccc43)c2=O)cc1,-13.1%,–
COC(=O)C(C)N(C#N)c1nc(C)nc(C)n1 (configuration not stated),1.82%,–
CC(C)(C)C1CCC(=NNC(=O)c2cc(-c3ccccc3)n[nH]2)CC1 (configuration not stated),–,12.6 µM (active)
Cc1cccc(C)c1NC(=O)CSc1ccc([N+](=O)[O-])cn1,-1.59%,–
O=C(Nc1nnc(SCc2ccccc2)s1)c1ccco1,-28.7%,–
Cc1nc(SCCOc2ccc(Cl)cc2)[nH]c(=O)c1Cc1ccccc1,-8.31%,–
Cc1ccc(NC(=O)CSc2nc3c(c(=O)[nH]2)CN(Cc2ccc4c(c2)OCO4)CC3)cc1C,-8.7%,–
CNC(=S)NNC(=O)c1sccc1OCc1ccccc1,-0.842%,–
COc1ccccc1-c1nc(C(F)(F)F)c(OC)o1,-2.62%,–
CCC(=O)N1CCc2cc(S(=O)(=O)NC(C(=O)NCCc3ccc(C)cc3)C(C)C)ccc21 (configuration not stated),-12.9%,–
Cc1ccccc1-n1c(=O)c2ccccc2n(Cc2ccc(F)cc2)c1=O,6.2%,–
Cc1cc(C)cc(NC(=O)Cn2c(=O)c3ccccc3n3nncc23)c1,4.51%,–
